Test results as given in PubChem BioAssay (NCI).
The panel holds about 83,000 compounds, 20% with a hit somewhere; the sample as a whole holds those more often.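 Percent growth is the endpoint: 0 to 100 indicates growth inhibition (40 means 60% inhibition), 0 means no net growth, and negative values indicate cell death.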 Values without a mark were called inactive. Active and inactive are the calls of the source. How the source made its calls: active means growth percent below 10; inactive means the rest.

Experiments:
Assay in all cases: NCI-60 one-dose screen, 48 h (100 = growth as untreated, 0 = no growth, -100 = all killed)
Settings in all cases: 10 µM
NCI-H23 lung = system: NCI-H23 lung
NCI-H226 lung = system: NCI-H226 lung
NCI-H322M lung = system: NCI-H322M lung
HOP-62 NSCLC = system: HOP-62 NSCLC
NCI-H460 lung = system: NCI-H460 lung
NCI-H522 lung = system: NCI-H522 lung
A549/ATCC NSCLC = system: A549/ATCC NSCLC
786-0 renal = system: 786-0 renal
COLO 205 colon = system: COLO 205 colon
DU-145 prostate = system: DU-145 prostate

Row | Compound | growth (NCI-H23 lung) | growth (NCI-H226 lung) [%] | growth (NCI-H322M lung) [%] | growth (HOP-62 NSCLC) [%] | growth (NCI-H460 lung) | growth (NCI-H522 lung) | growth (A549/ATCC NSCLC) | growth (786-0 renal) [%] | growth (COLO 205 colon) | growth (DU-145 prostate)
1 | COc1cc(/C=C/C(=O)c2ccc(Cl)cc2)ccc1OS(=O)(=O)c1ccc(C)cc1 | 99.3% | 98.5 | 96.7 | 95.1 | 103% | 81.7% | 99.9% | 102 | 110% | 105%
2 | COc1ccc(CN2CCC(N3CCCC3=O)c3cc(Cl)ccc32)cc1 (stereo not given) | 96% | 114 | 104 | 98.3 | 110% | 75.6% | 104% | 109 | 110% | 116%
3 | COc1cc(CNCCCCCCN2C(=O)c3cccc4cccc(c34)C2=O)ccc1O | 84% | 96.4 | 67.3 | 70.3 | 78.1% | 60.9% | 64.3% | 58.3 | 45.8% | 80.9%
4 | Nc1ccc2c(c1)Cc1cc(N)c(Br)cc1-2 | 92.1% | 106 | 113 | 93.4 | 97% | 96.7% | 100% | 120 | 107% | 121%
5 | COC(=O)C(=C\c1ccc2c(c1)OCO2)/C(=C/c1ccc2c(c1)OCO2)C(=O)OC | 92.4% | 97.8 | 96.9 | 102 | 112% | 86% | 101% | 98.1 | 102% | 103%
6 | CC(=O)N(C)c1ccc(Nc2ccc(Nc3ccc(N(C)C(C)=O)cc3)c3c2C(=O)c2ccccc2C3=O)cc1 | 87.3% | 84.2 | 75.4 | 75.2 | 64.9% | 53.8% | 63.5% | 78.7 | 70.6% | 91.2%
7 | N=C1c2nc3n(c2C(=O)c2nc4n(c21)CCCC4)CCCC3 | -70.4% (active) | 57.1 | 27.7 | 52.3 | 4.62% (active) | 10.5% | -30.6% (active) | 89 | -88.6% (active) | -93.9% (active)
8 | O=C(Nc1ccc(OS(=O)(=O)c2ccccc2)cc1)C12CC3CC(CC(C3)C1)C2 | 51.5% | 60.4 | 68.7 | 74.4 | 35.5% | 50.9% | 41.6% | 57.5 | -0.16% (active) | 71.6%
9 | O=C1OCC2=C1C(c1ccc(Cl)c(Cl)c1)c1cc3c(cc1N2CCO)OCCO3 (stereo not given) | 32.5% | 25.4 | 37.3 | 34.1 | 6.2% (active) | -26.7% (active) | 22.6% | 25.7 | -11.9% (active) | 6.74% (active)
